Assay results as given in PubChem BioAssay AID504850 (National Center for Advancing Translational Sciences (NCATS), 2011).
Among all 2,300 compounds or so, about 1,200 (52%) were called active. Roughly 34% stayed inconclusive and do not appear here. So high a share suggests a set chosen from earlier hits. The list shows a part of the results. Values without a mark were called inactive. Calls come from the whole dose curve; as a rule, active = well fitted inhibition curve with a large enough effect; inconclusive = small, poorly fitted or top-dose-only effect, or effect the other way; inactive = no such curve, though single readings can be large or run the other way.
% is set by controls: 0 for no effect and ±100 for the full control effect; potency is the fitted concentration of half-maximal effect.

Assay: Confirmation screen for delayed death inhibitors of the malarial parasite plastid, 48 hour incubation; note: nearly all actives have a fitted effect of over 65% in size
Conditions: P. falciparum-infected erythrocytes, luciferase growth; series mostly up to 28.7 µM; activity change, negative = inhibition: at the top concentration
How it was run: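 Erythrocytes infected with luciferase-expressing P. falciparum (2% hematocrit, 0.1% parasitemia) incubated with compounds 48 hours at 37 C, 5% CO2, in RPMI/Albumax. Growth inhibition scored as reduced luminescence after detection reagent.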
With `O=C(Nc1ccc(N2CCN(C(=O)c3cccs3)CC2)cc1)c1ccc([N+](=O)[O-])o1` the Potency was 3.55 µM (active). For `Cc1cc(C)cc(-n2c(N)c(C(=O)Nc3c(C)n(C)n(-c4ccccc4)c3=O)c3nc4ccccc4nc32)c1`, the Potency was 4.47 µM (active). For `Cn1cc([N+](=O)[O-])c(C(=O)Nc2cnn(Cc3ccc(F)cc3)c2)n1`, the “activity change, negative = inhibition” value was 6.44%. With `CC(C)C(=O)N1CCN(c2ccc(NC(=O)c3ccco3)cc2Cl)CC1` the Potency was 7.94 µM (active). With `O=C(CNC(=O)c1cccc(F)c1)N/N=C/c1ccc([N+](=O)[O-])s1` the Potency was 11.2 µM (active). For `CC(Oc1cccc(Cl)c1)C(=O)Nc1cc(S(=O)(=O)N2CCOCC2)ccc1N1CCCCC1` (stereo not given), the Potency was 5.01 µM (active). With `Cc1ccc[n+](CC(=O)Nc2ccc(N(C)C)cc2)c1` the “activity change, negative = inhibition” value was -11.7%. For `COc1ccc2cc3cc(C(=O)Nc4ccc5c(c4)OCO5)oc3nc2c1`, the Potency was 5.01 µM (active). With `CCOC(=O)C(Cc1ccccc1)C(=O)Nc1cccc2ccccc12` (stereo not given) the Potency was 3.98 µM (active). In the case of `COc1ccc(/C=C/C(=O)NC(=S)NN2CCCCC2c2cccnc2)cc1` (stereo not given), the Potency is reported as 12.6 µM (active). In the case of `CCCCNC(=O)c1onc(CSc2ccc(Cl)cc2)c1C(=O)O`, the “activity change, negative = inhibition” value is reported as -7.43%. In the case of `CCN(Cc1ccccc1)C(=O)CSc1ncn[nH]1`, the “activity change, negative = inhibition” value is reported as -18.7%. For `O=C(COc1ccccc1)N1CCN(S(=O)(=O)c2ccc(Br)cc2)CC1`, the Potency was 11.2 µM (active). With `O=C(c1ccc(S(=O)(=O)Cc2ccccc2Cl)c([N+](=O)[O-])c1)N1CCOCC1` the Potency was 10 µM (active). For `COc1ccccc1NC(=O)c1oc2ccccc2c1NC(=O)C1CC1`, the Potency was 8.91 µM (active). In the case of `COc1ccc(-c2cc(C(=O)N/N=C/c3sccc3C)c3ccccc3n2)c(OC)c1`, the Potency is reported as 12.6 µM (active). In the case of `CCN1CCN(c2ncnc3c2c(-c2ccccc2)cn3-c2ccc(F)cc2)CC1`, the Potency is reported as 12.6 µM (active). For `CC1(CCc2ccc3c(c2)OCO3)NCCc2c1[nH]c1ccccc21` (stereo not given), the Potency was 8.91 µM (active). With `O=S(=O)(CC(CN1CCCCC1)N1CCCCC1)c1ccccc1` (stereo not given) the Potency was 11.2 µM (active). In the case of `COC1C(OC(=O)/C=C/C=C/C=C/C=C/C(=O)O)CCC2(CO2)C1C1(C)OC1CC=C(C)C` (stereo not given), the Potency is reported as 0.0562 µM (active). For `CCN(CC(=O)Nc1c(F)cccc1F)C(=O)c1ccc(S(=O)(=O)NCc2ccco2)cc1`, the “activity change, negative = inhibition” value was -12.2%. In the case of `COc1cccc(C2=CC(=O)C[C@H](c3ccc(F)cc3)C2)c1OC`, the “activity change, negative = inhibition” value is reported as -27.1%. For `CCCCNc1nc2sc3c(c2c(=O)n1-c1cccc(Cl)c1)CCN(C)C3`, the Potency was 3.55 µM (active). In the case of `Cn1c(=O)c([N+](=O)[O-])c(-n2ccnc2)c2ccccc21`, the Potency is reported as 12.6 µM (active). With `CCOc1ccc(S(=O)(=O)N2CCOCC2)cc1NC(=O)CN1C(=O)NC(CC)(c2ccccc2)C1=O` (stereo not given) the Potency was 12.6 µM (active). With `COc1cc([N+](=O)[O-])c(OC)cc1SCc1n[nH]c(=S)n1-c1ccc(F)cc1` the Potency was 14.1 µM (active). In the case of `CCN1CCN(Cc2c(O)ccc3c2O/C(=C\C=C\c2ccccc2)C3=O)CC1`, the Potency is reported as 3.98 µM (active). In the case of `O=S(=O)(Nc1cccc2ncccc12)c1cccs1`, the Potency is reported as 4.47 µM (active). For `CCOc1ccc(CCNC(=O)CCCn2nc(C)c3c(C)n(-c4ccccc4)nc3c2=O)cc1`, the Potency was 11.2 µM (active). For `COc1ccc2[nH]c(=O)c(CN(CCCN(C)C)C(=O)Nc3ccc(F)cc3)cc2c1`, the Potency was 14.1 µM (active). With `O=C(NCc1ccccc1)C1=C[C@@H](c2coc3ccccc3c2=O)C[C@@H](OCc2ccc(CO)cc2)O1` the Potency was 10 µM (active). With `O=C(Nc1ccc(F)cc1)c1ccc(CN2CCc3ccccc3C2)cc1` the Potency was 12.6 µM (active). For `S=c1[nH]nc(-c2cc(-c3ccccc3)n[nH]2)n1/N=C/C(Br)=C/c1ccccc1`, the Potency was 6.31 µM (active). With `COc1ccc2[nH]c3c(NCCC4=CCCCC4)ncnc3c2c1` the Potency was 5.62 µM (active). With `CCc1ccc(N/C(SCc2cccc(F)c2)=C(/C#N)C(=O)NCc2ccco2)cc1` the Potency was 10 µM (active). For `Cc1ccc(C)c(-c2cc(C(=O)NNC(=S)NCC(C)C)c3ccccc3n2)c1`, the Potency was 14.1 µM (active). With `COc1ccccc1Nc1nnc(SCc2cc(=O)n3ccsc3n2)s1` the Potency was 12.6 µM (active). For `C[C@H](NC(=O)c1nc[nH]c1C(=O)N[C@H](C)c1ccccc1)C(=O)OCc1ccccc1`, the “activity change, negative = inhibition” value was -22.9%. In the case of `CCN(CC)S(=O)(=O)c1cccc(NC(=O)c2cc(-c3cccs3)nn2-c2ccccc2)c1`, the Potency is reported as 11.2 µM (active). In the case of `Cc1nc(-c2ccc(S(=O)(=O)N3CCCN(CCc4ccccc4)CC3)s2)cs1`, the Potency is reported as 10 µM (active). With `CC(C)NC(=S)N/N=C/c1sc(N2CCCCC2)nc1-c1cccs1` the Potency was 6.31 µM (active). For `CCc1ccc(C2c3[nH]c4ccccc4c3CCN2C(=O)c2cc(C)nn2C)cc1` (stereo not given), the Potency was 5.01 µM (active). For `Fc1ccc(CSc2nncn2NCc2ccc3c(c2)OCO3)cc1`, the “activity change, negative = inhibition” value was -19.1%. For `O=C(NC1CCCC1)C(c1ccncc1)N(Cc1ccco1)C(=O)c1ccc(-c2ccccc2)[nH]1` (stereo not given), the Potency was 11.2 µM (active). With `O=C(c1ccc(S(=O)(=O)Cc2cc(F)ccc2F)c([N+](=O)[O-])c1)N1CCCC1` the Potency was 12.6 µM (active).
